Measured values: PubChem BioAssay AID1499 (Sanford-Burnham Center for Chemical Genomics, 2009)
About 65 (0.07%) of roughly 93,000 compounds were called active.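 The calls were made as follows: active = 10 µM primary screen giving 50% or more activity, confirmed by 40% or more on retest at that dose; inactive = the rest.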 Shown is part of a subset that was picked to be rich in actives.

target: Integrin beta-2 (Homo sapiens) + Integrin alpha-M (Homo sapiens) (UniProt P05107+P11215); experiment: enhancers of CD11b/CD18 adhesion to fibrinogen, primary screen, K562 cells, luminescence (AID 1499); conditions: ATPlite luminescence, at 10 µM, hits give high values
Sequence (P05107 whole entry, looked up, other chains not shown): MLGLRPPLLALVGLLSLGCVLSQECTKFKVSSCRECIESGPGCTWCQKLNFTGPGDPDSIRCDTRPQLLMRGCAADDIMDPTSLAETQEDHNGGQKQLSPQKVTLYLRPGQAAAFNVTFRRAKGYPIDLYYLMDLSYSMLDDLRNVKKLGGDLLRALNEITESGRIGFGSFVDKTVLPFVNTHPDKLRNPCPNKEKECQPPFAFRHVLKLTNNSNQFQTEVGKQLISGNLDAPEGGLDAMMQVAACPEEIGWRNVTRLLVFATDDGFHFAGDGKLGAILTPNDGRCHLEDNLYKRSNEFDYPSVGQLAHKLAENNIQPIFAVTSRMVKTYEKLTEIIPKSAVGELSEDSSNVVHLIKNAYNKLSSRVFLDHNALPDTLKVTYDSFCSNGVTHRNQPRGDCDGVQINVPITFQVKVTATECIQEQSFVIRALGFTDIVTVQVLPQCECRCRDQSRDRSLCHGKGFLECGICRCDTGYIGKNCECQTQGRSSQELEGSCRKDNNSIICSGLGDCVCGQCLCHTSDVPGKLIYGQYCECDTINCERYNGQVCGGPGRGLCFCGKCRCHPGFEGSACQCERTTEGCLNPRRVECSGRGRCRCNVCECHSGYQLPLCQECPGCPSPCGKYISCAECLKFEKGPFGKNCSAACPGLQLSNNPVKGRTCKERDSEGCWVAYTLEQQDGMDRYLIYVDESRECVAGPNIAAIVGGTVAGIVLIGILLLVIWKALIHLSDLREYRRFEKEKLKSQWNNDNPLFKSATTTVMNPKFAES

activation, inactive:
C=CCSc1nc2ccccc2[nH]1 6.8%
COC(=O)c1ccc(NC(=O)CSc2nncc3ccc(OC)c(OC)c23)cc1 3%
O=C(Cc1c[nH]c2ccccc12)N/N=C/c1cccc(F)c1 1%
COc1ccc(C2c3c(C)nn(-c4ccccc4)c3NC(=O)N2c2ccccc2)cc1 (configuration not stated) -1.5%
CCCOC(=O)c1c(NC(=O)c2cnn3c2NC(c2ccccc2)CC3C(F)(F)F)sc2c1CCCC2 (configuration not stated) 62.7%
O=C(Nc1nnc(SCc2ccccc2Cl)s1)c1cccc([N+](=O)[O-])c1 -9.7%
Cc1cc(C(=O)CSc2nc(N)cc(=O)[nH]2)c(C)n1-c1cccc(F)c1 16.6%
CC(C)CNC(=O)COC(=O)c1ccccc1OCC(=O)Nc1ccc(Br)cc1 1%
Cc1ccc2nc(SCc3cn4c(C)cc(C)nc4n3)[nH]c2c1 -2.3%
COc1ccc(/C=C2/C(=O)OCc3cc(OC)c(OC)cc32)c(OC)c1 4%
N#CC1(NC(=O)COc2ccc3oc4ccccc4c3c2)CCCCC1 10.2%
Cc1cc2oc(=O)cc(CN3CCN(S(=O)(=O)c4cccs4)CC3)c2cc1C(C)C -0.5%
O=C(COC(=O)Cc1ccc(F)cc1)Nc1cc(S(=O)(=O)N2CCOCC2)ccc1N1CCCC1 -2.5%
CCN(C(=O)COC(=O)c1c(NC(C)=O)sc(C)c1C)C1CCS(=O)(=O)C1 (configuration not stated) 0.3%
CN(Cc1cccs1)C(=O)Cc1c[nH]c2ccccc12 -1.9%
COc1ccc([N+](=O)[O-])cc1NC(=O)c1ccc(N(Cc2ccccc2C)S(C)(=O)=O)cc1 0.6%
COc1cc(OC)c(C(=O)Nc2ccccc2-c2ccccc2)cc1OC 6.2%
O=C(Oc1ccccc1Cl)c1ccc(N2CCOCC2)c([N+](=O)[O-])c1 -0.9%
CC(C)(C)OC(=O)N/N=C/c1ccc(C(=O)O)cc1 0.2%
Cc1c(Br)c([N+](=O)[O-])nn1CC(=O)Nc1sc2c(c1C(=O)OC(C)C)CCC(C)C2 (configuration not stated) 10.3%
CCc1nnc(NC(=O)[C@@H](NC(=O)c2cccc(C)c2)C(C)C)s1 -1.2%
COC(=O)Cc1ccc(NC(=S)NCc2ccccc2)cc1 1.6%
CCOC(=O)c1c(NC(=S)Nc2ccccc2C)sc2c1CCC2 2.8%
COCCn1c(=NC(=O)c2ccccc2[N+](=O)[O-])sc2cc(S(C)(=O)=O)ccc21 2%
Cc1ccccc1NC(=O)CSC1=NCCN1 3.2%
O=C(Nc1cc(C(F)(F)F)ccc1Cl)C(=O)N1CCCCC1 10.3%
Cc1ccc(NC(=S)N2CCN(c3ncccn3)CC2)cc1C -7.7%
C/C(=N/NC(=O)C1COc2ccccc2O1)c1ccco1 (configuration not stated) 1.2%
Cc1ccc(S(=O)(=O)C2C(=O)NC3(C)CC2c2ccccc2O3)cc1 (configuration not stated) 0.7%
CCOC(=O)c1c(/N=C/c2cc(C)ccc2O)sc2c1CCC2 -6%
Clc1cccc(N=C2NN=C(c3ccc4c(c3)OCCO4)CS2)c1 4.8%
CCOc1ncccc1C(=O)N(C)CC(=O)Nc1ccc(F)cc1 -3.5%
COc1ccc(OCC(O)CNC(=O)Nc2ccc(Cl)cc2)cc1 (configuration not stated) 7.7%
C/C(=N\NS(=O)(=O)c1ccc(Cl)cc1)c1ccc(NC(=O)c2ccco2)cc1 -2.4%
Cc1cccc(OCc2ccc(C(=O)Nc3ccc(F)cc3)cc2)c1 -6.2%
CC(C)N1C(=O)N(c2ccccc2)C(C)(O)CC1(C)C (configuration not stated) 3.2%
CC(=C/c1ccccc1)/C=N/NC(=O)c1cc(C)oc1C -1.7%
Cc1cc([N+](=O)[O-])ccc1NC(=O)C1CCCO1 (configuration not stated) 1.8%
O=C(CSc1nc2ccccc2c(=O)n1CCCO)N1CCc2ccccc21 2.1%
CCCCNC(=O)CSc1nc2ccc(NC(=O)CSc3nnc(N)s3)cc2s1 -3.6%
N#Cc1c(-c2ccc(F)cc2)cc(C2CC2)nc1SCC(=O)c1cccs1 12.6%
O=C(COC(=O)c1cc2c(s1)CCCC2)NCc1ccccc1Cl -0.1%
Cc1c(C(=O)NCCCc2ccccc2)cccc1[N+](=O)[O-] -3.8%
C=CCn1c(SCn2nnc3ccccc3c2=O)nnc1-c1ccc(Cl)cc1 4.1%
O=C(CCCCn1c(=O)[nH]c2ccccc2c1=O)NCc1ccc2c(c1)OCO2 -2%
CC(C)(C)c1ccc(C(=O)NCc2nnc(SCC(=O)N3CCCc4ccccc43)n2-c2ccccc2)cc1 -4.7%
CCOC(=O)C1=C(C)N=C2c3ccccc3C(=O)C2C1c1ccc(Br)cc1 (configuration not stated) 4.9%
Cc1ccc(-n2c(SCC(=O)N3c4ccccc4Sc4ccccc43)nnc2-c2ccncc2)cc1 7.2%
CCN(CC)S(=O)(=O)c1ccc(C)c(NC(=O)COc2ccc(Br)cc2Cl)c1 -2.8%
Cc1ccc(S(=O)(=O)N2CCN(CC(=O)N/N=C/c3cc([N+](=O)[O-])ccc3Cl)CC2)cc1 -2.8%
O=C(CSc1nc2ccccc2[nH]1)Nc1nc(-c2ccccc2)c(-c2ccccc2)o1 -6.7%
CCCC(=O)Nc1cccc(NC(=S)NC(=O)C(C)Oc2ccc(Cl)cc2Cl)c1 (configuration not stated) -4.3%
Cc1cccc(NC(=O)Cn2c(=O)n(Cc3ccccc3)c(=O)c3c(C)c(C)sc32)c1 6.7%
CC(Sc1nc2cc(Cl)ccc2s1)C(=O)Nc1ccc2c(c1)OCO2 (configuration not stated) 0.6%
O=C(CCCCCNC(=O)c1ccccc1)N/N=C/c1ccccc1 -6.5%
CC(C)CCSc1ncnc2c1oc1nc3c(cc12)COC(C)(C)C3 6.2%
CCCN1CNC(=S)N(CCc2ccccc2)C1 5.1%
